Results as given in PubChem BioAssay AID1159580 (chemical genetic matrix, 2015).
The campaign covered roughly 5,500 compounds. About 2,000 (36%) were called active. Inconclusive results (about 18%) are left out. Cut-off read from the data, not from the text of the source: active = normalized growth mostly below about 0.91 (no sharp cut-off); inconclusive = no clear call, values can overlap the other calls; inactive = mostly above about 0.92. The list shows a part of the results.

Assay: chemical genetic growth profiling, strain panel (AID 1159580);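 note: tested at 20 µM; growth read once vehicle control cultures reached saturation at 30 °C; 1 = growth at the plate median or of vehicle wells; lower values mean less growth of the strain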
Settings: growth OD
[1] = S. cerevisiae deletion strains, locus YAL013W, strain DEP1, hits give low values
[2] = S. cerevisiae deletion strains, locus YBR229C, strain ROT2, hits give low values
[3] = S. cerevisiae deletion strains, locus YDL101C, strain DUN1, hits give low values
[4] = S. cerevisiae deletion strains, locus YDR150W, strain NUM1, hits give low values
[5] = S. cerevisiae deletion strains, locus YEL061C, strain CIN8, hits give low values
[6] = S. cerevisiae deletion strains, locus YGR078C, strain PAC10, hits give low values
[7] = S. cerevisiae deletion strains, locus YGR229C, strain SMI1, hits give low values
[8] = S. cerevisiae deletion strains, locus YHR030C, strain SLT2, hits give low values
[9] = S. cerevisiae deletion strains, locus YHR087W, strain rtc3, hits give low values
[10] = S. cerevisiae deletion strains, locus YJR043C, strain POL32, hits give low values
[11] = S. cerevisiae deletion strains, locus YJR075W, strain HOC1, hits give low values
[12] = S. cerevisiae deletion strains, locus YLR039C, strain RIC1, hits give low values
[13] = S. cerevisiae deletion strains, locus YLR058C, strain SHM2 (second series), hits give low values
[14] = S. cerevisiae deletion strains, locus YLR085C, strain ARP6, hits give low values
[15] = S. cerevisiae deletion strains, locus YLR262C, strain YPT6, hits give low values
[16] = S. cerevisiae deletion strains, locus YML094W, strain GIM5, hits give low values
[17] = S. cerevisiae deletion strains, locus YMR219W, strain ESC1, hits give low values
[18] = S. cerevisiae deletion strains, locus YMR263W, strain SAP30, hits give low values
[19] = S. cerevisiae deletion strains, locus YNL153C, strain GIM3, hits give low values
[20] = S. cerevisiae deletion strains, locus YNL298W, strain CLA4 (second series), hits give low values
[21] = S. cerevisiae deletion strains, locus YNL322C, strain KRE1, hits give low values
[22] = S. cerevisiae deletion strains, locus YNR030W, strain Alg12, hits give low values
[23] = S. cerevisiae deletion strains, locus YPL055C, strain LGE1, hits give low values
[24] = S. cerevisiae deletion strains, locus YPL241C, strain CIN2, hits give low values
[25] = S. cerevisiae deletion strains, locus YPR135W, strain CTF4, hits give low values
[26] = S. cerevisiae deletion strains, locus YAR019C, strain CDC15, hits give low values
[27] = S. cerevisiae deletion strains, locus YBL105C, strain PKC1, hits give low values
[28] = S. cerevisiae deletion strains, locus YBR135W, strain CKS1, hits give low values
[29] = S. cerevisiae deletion strains, locus YBR136W, strain MEC1, hits give low values
[30] = S. cerevisiae deletion strains, locus YBR160W, strain CDC28, hits give low values
[31] = S. cerevisiae deletion strains, locus YDL017W, strain CDC7, hits give low values
[32] = S. cerevisiae deletion strains, locus YDL028C, strain MPS1, hits give low values
[33] = S. cerevisiae deletion strains, locus YDL108W, strain KIN28, hits give low values
[34] = S. cerevisiae deletion strains, locus YDL132W, strain cdc53, hits give low values
[35] = S. cerevisiae deletion strains, locus YDL214C, strain PRR2, hits give low values
[36] = S. cerevisiae deletion strains, locus YDR052C, strain DBF4, hits give low values
[37] = S. cerevisiae deletion strains, locus YDR054C, strain cdc34, hits give low values
[38] = S. cerevisiae deletion strains, locus YDR226W, strain ADK1, hits give low values
[39] = S. cerevisiae deletion strains, locus YDR477W, strain SNF1, hits give low values
[40] = S. cerevisiae deletion strains, locus YER123W, strain YCK3, hits give low values
[41] = S. cerevisiae deletion strains, locus YER133W, strain GLC7, hits give low values
[42] = S. cerevisiae deletion strains, locus YFL009W, strain cdc4, hits give low values
[43] = S. cerevisiae deletion strains, locus YFL029C, strain CAK1, hits give low values
[44] = S. cerevisiae deletion strains, locus YFR003C, strain YPI1, hits give low values
[45] = S. cerevisiae deletion strains, locus YFR019W, strain FAB1, hits give low values
[46] = S. cerevisiae deletion strains, locus YFR028C, strain CDC14, hits give low values
[47] = S. cerevisiae deletion strains, locus YGR040W, strain KSS1, hits give low values
[48] = S. cerevisiae deletion strains, locus YGR052W, strain FMP48, hits give low values
[49] = S. cerevisiae deletion strains, locus YGR092W, strain DBF2, hits give low values
[50] = S. cerevisiae deletion strains, locus YHR079C, strain IRE1, hits give low values
[51] = S. cerevisiae deletion strains, locus YHR082C, strain KSP1, hits give low values
[52] = S. cerevisiae deletion strains, locus YHR205W, strain SCH9, hits give low values
[53] = S. cerevisiae deletion strains, locus YIL147C, strain SLN1, hits give low values
[54] = S. cerevisiae deletion strains, locus YJL095W, strain BCK1, hits give low values
[55] = S. cerevisiae deletion strains, locus YJL128C, strain PBS2, hits give low values
[56] = S. cerevisiae deletion strains, locus YJL157C, strain FAR1, hits give low values
[57] = S. cerevisiae deletion strains, locus YJR016C, strain ILV3, hits give low values
[58] = S. cerevisiae deletion strains, locus YJR066W, strain TOR1 (second series), hits give low values
[59] = S. cerevisiae deletion strains, locus YJR066W, strain TOR1, hits give low values
[60] = S. cerevisiae deletion strains, locus YKL048C, strain ELM1, hits give low values
[61] = S. cerevisiae deletion strains, locus YKL067W, strain YNK1, hits give low values
[62] = S. cerevisiae deletion strains, locus YKL101W, strain HSL1, hits give low values
[63] = S. cerevisiae deletion strains, locus YKL193C, strain SDS22, hits give low values
[64] = S. cerevisiae deletion strains, locus YKL203C, strain TOR2, hits give low values
[65] = S. cerevisiae deletion strains, locus YLR113W, strain HOG1, hits give low values
[66] = S. cerevisiae deletion strains, locus YLR133W, strain CKI1, hits give low values
[67] = S. cerevisiae deletion strains, locus YLR403W, strain SFP1, hits give low values
[68] = S. cerevisiae deletion strains, locus YML070W, strain DAK1, hits give low values
[69] = S. cerevisiae deletion strains, locus YMR001C, strain CDC5, hits give low values
[70] = S. cerevisiae deletion strains, locus YMR205C, strain PFK2 (second series), hits give low values
[71] = S. cerevisiae deletion strains, locus YMR277W, strain FCP1, hits give low values
[72] = S. cerevisiae deletion strains, locus YNL006W, strain LST8, hits give low values
[73] = S. cerevisiae deletion strains, locus YNL020C, strain ARK1, hits give low values
[74] = S. cerevisiae deletion strains, locus YNL161W, strain CBK1, hits give low values
[75] = S. cerevisiae deletion strains, locus YNL183C, strain NPR1, hits give low values
[76] = S. cerevisiae deletion strains, locus YNL207W, strain RIO2, hits give low values
[77] = S. cerevisiae deletion strains, locus YNL222W, strain SSU72, hits give low values
[78] = S. cerevisiae deletion strains, locus YNL307C, strain MCK1 (second series), hits give low values
[79] = S. cerevisiae deletion strains, locus YOL078W, strain AVO1, hits give low values
[80] = S. cerevisiae deletion strains, locus YOL136C, strain PFK27, hits give low values
[81] = S. cerevisiae deletion strains, locus YOR061W, strain CKA2, hits give low values
[82] = S. cerevisiae deletion strains, locus YOR119C, strain RIO1, hits give low values
[83] = S. cerevisiae deletion strains, locus YOR231W, strain MKK1, hits give low values
[84] = S. cerevisiae deletion strains, locus YOR329C, strain SCD5, hits give low values
[85] = S. cerevisiae deletion strains, locus YPL031C, strain PHO85, hits give low values
[86] = S. cerevisiae deletion strains, locus YPL153C, strain RAD53, hits give low values
[87] = S. cerevisiae deletion strains, locus YPL204W, strain HRR25, hits give low values
[88] = S. cerevisiae deletion strains, locus YPL209C, strain IPL1, hits give low values
[89] = S. cerevisiae deletion strains, locus YPL256C, strain CLN2, hits give low values
[90] = S. cerevisiae deletion strains, locus YPR025C, strain CCL1, hits give low values
[91] = S. cerevisiae deletion strains, locus YPR106W, strain ISR1, hits give low values
[92] = S. cerevisiae deletion strains, locus YPR111W, strain DBF20, hits give low values
[93] = S. cerevisiae deletion strains, strain NNK1, hits give low values
[94] = S. cerevisiae deletion strains, strain TSCII, hits give low values

Measured: normalized growth

Cc1onc(-c2c(F)cccc2Cl)c1C(=O)c1ccc(F)cc1
active: [15] 0.787
inactive: [1] 0.939 | [2] 0.98 | [3] 0.991 | [4] 0.963 | [5] 0.979 | [6] 0.973 | [7] 0.969 | [8] 0.696 | [9] 0.959 | S. cerevisiae deletion strains, locus YJL187C, strain SWE1, hits give low values 0.975 | [10] 0.956 | [11] 0.937 | S. cerevisiae deletion strains, locus YKL190W, strain CNB1, hits give low values 0.974 | [12] 0.807 | [13] 0.987 | [14] 0.8 | [16] 0.972 | [17] 0.996 | [18] 0.978 | S. cerevisiae deletion strains, locus YMR307W, strain GAS1, hits give low values 0.708 | [19] 0.973 | [20] 0.93 | [21] 0.97 | [22] 0.949 | [23] 0.929 | [24] 0.964 | [25] 0.817 | S. cerevisiae strains, strain wild type, hits give low values 0.959

Cc1onc(-c2c(F)cccc2Cl)c1C(=O)ON=C1C2CC3CC(C2)CC1C3
inactive: [26] 1.06 | [3] 0.97 | [34] 1.06 | [35] 0.955 | [36] 0.997 | [37] 1.04 | [39] 0.965 | [40] 0.939 | [41] 0.979 | [42] 1.06 | [43] 1.07 | [45] 0.967 | [46] 1.02 | [47] 0.953 | [48] 0.974 | [49] 0.982 | [8] 0.895 | [50] 0.967 | [51] 0.981 | [52] 0.85 | [54] 0.968 | [55] 1.01 | [56] 0.95 | [57] 1.04 | [58] 0.924 | [59] 0.98 | [60] 0.968 | [61] 0.974 | [62] 0.94 | [64] 0.969 | [66] 0.951 | [67] 0.894 | [68] 0.934 | [70] 0.971 | [71] 1.06 | [73] 0.955 | [75] 0.917 | [76] 1.03 | [78] 0.953 | [79] 1.05 | [80] 0.933 | [81] 0.965 | [82] 0.976 | [83] 0.9 | [85] 0.975 | [86] 0.959 | [87] 0.931 | [89] 0.866 | [91] 1.04 | [92] 1.06 | [93] 1.03 | [94] 1.04
active: [27] 1.11 [resistant] | [28] 1.09 [resistant] | [29] 1.08 [resistant] | [30] 1.08 [resistant] | [31] 1.08 [resistant] | [32] 1.08 [resistant] | [33] 1.09 [resistant] | [38] 1.06 [resistant] | [44] 1.09 [resistant] | [53] 1.1 [resistant] | [63] 1.08 [resistant] | [65] 0.816 | [69] 1.07 [resistant] | [72] 1.1 [resistant] | [74] 1.08 [resistant] | [77] 1.1 [resistant] | [84] 1.1 [resistant] | [88] 1.09 [resistant] | [90] 1.1 [resistant]

Cc1cc(NC(=O)c2c(-c3c(Cl)cccc3Cl)noc2C)c([N+](=O)[O-])cc1C
inactive: [1] 1.01 | [2] 1.01 | [3] 1.08 | [4] 1.03 | [5] 1 | [6] 1.04 | [7] 0.975 | [8] 1.02 | [9] 0.969 | [10] 1.02 | [11] 1 | [12] 1.04 | [13] 0.983 | [14] 0.999 | [15] 0.967 | [16] 0.992 | [17] 0.992 | [18] 1.04 | [19] 1.04 | [20] 1.04 | [21] 0.981 | [22] 0.975 | S. cerevisiae deletion strains, locus YOL006C, strain TOP1, hits give low values 0.987 | [23] 0.996 | [24] 1.01 | [25] 0.995

Cc1onc(-c2c(Cl)cccc2Cl)c1C(=O)NNc1c(Cl)cccc1Cl
inactive: [26] 0.962 | [27] 0.978 | [28] 0.986 | [29] 0.977 | [30] 0.975 | [31] 0.977 | [32] 0.97 | [3] 0.976 | [33] 0.971 | [34] 0.978 | [35] 0.941 | [36] 0.99 | [37] 0.972 | [38] 0.982 | [39] 0.932 | [40] 0.961 | [41] 0.961 | [42] 0.974 | [43] 0.983 | [44] 0.98 | [45] 0.972 | [46] 0.97 | [47] 0.941 | [48] 0.998 | [49] 0.987 | [50] 0.957 | [51] 1.01 | [52] 0.956 | [53] 0.977 | [54] 0.907 | [55] 0.923 | [56] 0.976 | [57] 0.988 | [58] 0.96 | [59] 0.957 | [60] 0.981 | [61] 0.941 | [62] 0.949 | [63] 0.986 | [64] 1.03 | [66] 0.976 | [67] 0.967 | [68] 0.942 | [69] 0.976 | [70] 0.963 | [71] 0.967 | [72] 0.979 | [73] 0.988 | [74] 0.989 | [75] 1 | [76] 0.991 | [77] 0.977 | [78] 0.972 | [79] 0.982 | [80] 0.956 | [81] 0.974 | [82] 0.957 | [83] 0.927 | [84] 0.981 | [85] 0.937 | [86] 0.921 | [87] 0.945 | [88] 0.986 | [89] 0.858 | [90] 0.976 | [91] 0.96 | [92] 0.956 | [93] 0.986 | [94] 0.983
active: [8] 0.794 | [65] 0.827
